Tests used:
Details in all cases: concentration: 1 μM, replicates: in singlicate; n = 1
PAK4 = test system: PAK4
PAK6 = test system: PAK6
PAK7 = test system: PAK7
PCTK1 = test system: T1, PCTK1
T1 construct: gene CDK16

PCTK2 = test system: T2, PCTK2
T2 construct: gene CDK17

PCTK3 = test system: T3, PCTK3
T3 construct: gene CDK18

PDGFRA = test system: PDGFRA
PDGFRB = test system: PDGFRB
PDPK1 = test system: PDPK1
PFTAIRE2 = test system: PFTAIRE2
PFTK1 = test system: T4, PFTK1
T4 construct: gene CDK14

PHKG1 = test system: PHKG1
PHKG2 = test system: PHKG2
PIK3C2B = test system: PIK3C2B
PIK3C2G = test system: PIK3C2G
PIK3CA = test system: PIK3CA
PIK3CB = test system: PIK3CB
PIK3CD = test system: PIK3CD
PIK3CG = test system: PIK3CG
PIK4CB = test system: T5, PIK4CB
T5 construct: gene PI4KB
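Also: KINOMEscan kinase panel screen.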

SMILES	%Inh (PAK4) [%]	%Inh (PAK6) [%]	%Inh (PAK7) [%]	%Inh (PCTK1) [%]	%Inh (PCTK2) [%]	%Inh (PCTK3) [%]	%Inh (PDGFRA) [%]	%Inh (PDGFRB) [%]	%Inh (PDPK1) [%]	%Inh (PFTAIRE2) [%]	%Inh (PFTK1) [%]	%Inh (PHKG1) [%]	%Inh (PHKG2) [%]	%Inh (PIK3C2B) [%]	%Inh (PIK3C2G) [%]	%Inh (PIK3CA) [%]	%Inh (PIK3CB) [%]	%Inh (PIK3CD) [%]	%Inh (PIK3CG) [%]	%Inh (PIK4CB) [%]
Cc1cccc(-c2nc(Nc3ccc4ncsc4c3)c3ccccc3n2)n1 [GW867588]	8	0	8	0	0	0	33	0	0	0	0	0	0	0	10	0	0	30	0	28
Cn1cc(-c2ccc3c(c2)CCN3C(=O)Cc2ccccc2Cl)c2c(N)ncnc21 [GSK2608885]	0	13	23	7	0	0	78	99.9	23	14	8	1	0	0	0	0	11	30	3	8
COc1ccc(CNC(=O)NC2CCN(c3ccnc(Nc4ccc(OC)cc4)n3)C2)cc1 (centres unmarked) [GSK1379727]	0	0	1	0	0	4	0	20	0	7	9	0	0	0	0	0	0	26	0	2
Fc1ccc(-c2nn3c(OCC(F)(F)F)cccc3c2-c2ccncc2)cc1 [GW514784]	0	0	16	0	15	0	0	21	0	7	3	0	0	0	0	0	0	30	0	0
Cc1nnc(-c2ccc(C)c(-c3ccc(C(=O)Nc4ccc(NS(C)(=O)=O)cc4)cc3)c2)o1 [GW702865]	0	0	6	0	7	12	9	36	0	3	14	2	0	0	0	0	0	10	0	0
COC(=O)Nc1nc2cc(Oc3ccc(NC(=O)Nc4cc(F)ccc4F)cc3)ccc2[nH]1.Cl [GW701424]	0	0	12	0	0	23	98.9	100	0	0	19	0	0	0	0	0	0	0	0	0
O=C(Nc1n[nH]c2cc(-c3cccc(F)c3)ccc12)C1CC1 [SB-735464]	0	0	0	5	6	0	42	67	0	26	3	0	0	19	20	0	4	14	16	18
O=C(NCCNc1ccnc(Nc2ccc(F)cc2)n1)c1cc2ccccc2s1 [GSK1379874]	0	0	0	0	0	0	0	26	0	17	0	0	0	0	0	0	0	0	0	0
O=C(c1ccc(-c2cc(-c3c[nH]nc3-c3ccccn3)ccn2)cc1)N1CCOCC1 [GW812171]	6	0	0	0	0	0	0	0	0	0	20	1	0	0	0	29	0	0	0	8
Cl.Oc1cccc(Nc2ccnc3cc(-c4ccncc4)ccc23)c1 [GW494601]	0	0	14	0	0	18	98.5	99.5	0	2	12	0	0	13	2	0	0	22	0	0

From publication PMC5540273 (PLoS ONE, 2017)
